Screening results (PubChem)
Most compounds without a hit are left out; they make up all but 5.7% or so of the library.
hgDAF12 agonist = activates the H. glycines DAF-12 receptor ligand-binding domain. activation, % at 6.8 µM. 370,000 tested, 1.8% active. HEK293 GAL4-hgDAF12 UAS-luciferase reporter, agonist luminescence; normalized to butyrate control. AID 687014;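 active = activation above a cutoff set at the mean of all screened compounds plus 3 SD, cut at about 10% in these data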;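 note: 0% = DMSO wells and 100% = sodium butyrate wells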
DAX1 inh-1 = blocks DAX1 repression of SF-1 activated StAR promoter; HEK293T StAR-luciferase reporter, SF-1/DAX-1 repression relief; inhibition, % at 6.8 µM; 370,000 tested, 1.1% active; AID 652010;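 active = inhibition above the mean over all tested compounds plus 3 SD, cut at about 3.6% in these data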;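 note: 0% = DAX-1 cells with DMSO and 100% = cells lacking DAX-1 with DMSO; higher inhibition means more luminescence from relief of DAX-1 repression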
DAX1 inh-2 = inhibitors of human orphan nuclear receptor DAX1 (NR0B1); HEK293 Gal4-DAX1 luciferase reporter, luminescence; P51843; inhibition, % at 6.75 µM; 340,000 tested, 0.99% active;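 active = inhibition above the mean over all tested compounds plus 3 SD, cut at about 4.2% in these data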;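 note: 0% = DAX1-transfected cells with DMSO and 100% = empty-vector control cells with DMSO; inhibition shows as a rise in luminescence from relieved DAX1 repression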
Target sequence (P51843 207-470 limits assumed): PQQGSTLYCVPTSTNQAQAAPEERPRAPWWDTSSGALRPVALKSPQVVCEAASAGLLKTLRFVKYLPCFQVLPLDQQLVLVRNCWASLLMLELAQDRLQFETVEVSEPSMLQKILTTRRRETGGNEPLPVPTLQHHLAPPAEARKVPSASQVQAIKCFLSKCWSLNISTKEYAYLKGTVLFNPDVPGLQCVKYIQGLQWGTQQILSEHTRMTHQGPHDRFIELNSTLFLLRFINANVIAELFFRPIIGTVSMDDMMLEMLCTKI
ssDAF12 agonist = S. stercoralis DAF-12 activation, primary screen. HEK293 ssDAF-12/GRIP1 lit1-tk-luc reporter, luminescence; % of 3 µM dafachronic acid response. activation, % at 6.8 µM. 370,000 tested, 1% active. AID 652126;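 active = activation above the mean over all tested compounds plus 3 SD, cut at about 0.9% in these data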;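 note: 0% = DMSO-only wells and 100% = 3 µM delta7-dafachronic acid wells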
AHR act = human AHR activation | P35869 | AHR-responsive luciferase reporter cells, luminescence | activation, % at 5 µM | 320,000 tested, 2.5% active | AID 2796; in the data active = activation above about 47%;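 note: 0% = vehicle wells and 100% = reference agonist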
hcDAF-12 act = activates DAF-12 receptor from parasite H. contortus. HEK293 hcDAF-12 lit1-tk-luc reporter, luminescence; 0% DMSO, 100% Δ7-dafachronic acid. activation, % at 6.8 µM. 370,000 tested, 1.4% active. AID 652067;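 active = activation above the mean of all tested compounds plus 3 SD, cut at about 5.5% in these data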;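 note: 100% = response to 3 µM Δ7-dafachronic acid high control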
DAX1 conf = NR0B1 (human) inhibition, confirmation; shares compounds with DAX1 inh-1; HEK293T StAR-promoter luciferase reporter, SF-1/DAX-1 repression; inhibition, % at 6.8 µM; 2,400 tested, 87% active; AID 652134;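 active = inhibition above the average of every tested compound plus 3 SD, cut at about 3.8% in these data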;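 note: 0% = DAX-1 cells with DMSO and 100% = no DAX-1 control cells with DMSO; active compounds raise luminescence by relieving repression of the StAR reporter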
SF1 AF2mut Luc = nonselective inhibitor or artifact in SF-1 mutant DAX1 counter-screen; shares compounds with DAX1 inh-1; HEK293 StAR-luciferase, SF-1 AF2 mutant, luminescence; inhibition, % at 6.8 µM; 2,400 tested, 78% active;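 active = inhibition above the mean of all tested compounds plus 3 SD, cut at about 3% in these data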;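 note: 0% = DAX-1 transfected cells with DMSO and 100% = cells without DAX-1 with DMSO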
LXR ag = activates human LXR-beta, counter-screen for hcDAF-12 agonists; shares compounds with hcDAF-12 act; HEK293 Gal4-LXR tk-luc reporter, luminescence, 24 h; normalized: DMSO 0%, positive control 100%; activation, % at 6.8 µM; 3,400 tested, under 10 active;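 active = mean percent activation of the reporter above a cutoff set as the average over tested compounds plus their standard deviation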
Target sequence (P55055 whole entry, looked up, the tested form may be a part): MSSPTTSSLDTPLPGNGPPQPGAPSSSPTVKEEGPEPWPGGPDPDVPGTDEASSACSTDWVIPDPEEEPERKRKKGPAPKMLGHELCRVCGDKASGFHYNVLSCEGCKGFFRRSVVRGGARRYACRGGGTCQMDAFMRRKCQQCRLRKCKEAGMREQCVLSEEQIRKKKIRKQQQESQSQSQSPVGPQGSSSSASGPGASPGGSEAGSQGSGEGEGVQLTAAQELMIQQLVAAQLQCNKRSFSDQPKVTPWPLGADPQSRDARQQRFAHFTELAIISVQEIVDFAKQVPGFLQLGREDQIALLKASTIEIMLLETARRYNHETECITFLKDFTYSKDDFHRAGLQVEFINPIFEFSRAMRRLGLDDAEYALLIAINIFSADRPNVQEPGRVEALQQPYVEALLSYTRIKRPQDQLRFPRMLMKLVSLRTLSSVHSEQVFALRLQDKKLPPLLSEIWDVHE
hcDAF12 conf = hcDAF-12 agonism, confirmation assay; activation, % at 6.8 µM; shares compounds with hcDAF-12 act; HEK293 hcDAF-12 lit1-tk-luc reporter, luminescence; % of Δ7-dafachronic acid response; 3,400 tested, 61% active;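 active = mean activation across triplicate tests above the threshold derived from the earlier primary screen, cut at about 5.5% in these data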;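 note: 0% = DMSO only wells and 100% = 3 µM Δ7-dafachronic acid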
hgDAF12 conf = hgDAF-12 agonism, confirmation assay; HEK293 GAL4-hgDAF12 luciferase reporter, agonist mode; percent of butyrate response; activation, % at 6.8 µM; shares compounds with hgDAF12 agonist; AID 743050; 3,300 tested, 80% active;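 active = mean activation over triplicate wells above the hit cutoff derived from the earlier primary screen, cut at about 11% in these data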;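 note: 0% = DMSO low control and 100% = 2 mM sodium butyrate high control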
LXR ag 2 = counter-screen for DAF-12 agonists: agonists of human LXR-beta; AID 743051; HEK293 Gal4-LXR luciferase reporter, 24 h; shares compounds with hgDAF12 agonist; activation, % at 6.8 µM; 3,300 tested, under 10 active;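 active = mean activation of the triplicate above a set limit carried over from the primary screen, none filed active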
The depositor's hits bear a star; . = not tested or not shown.

SMILES | hgDAF12 agonist | DAX1 inh-1 | DAX1 inh-2 | ssDAF12 agonist | AHR act | hcDAF-12 act | DAX1 conf | SF1 AF2mut Luc | hgDAF12 conf | LXR ag 2 | others
Cc1ccc(NC(=O)Nc2cccc3ccccc23)cc1 | 4.5 | 0.3 | 0.3 | -0.8 | 19.3 | -0.4 | . | . | . | .
COc1cccc2cc(-c3csc(NC(=O)CCC(=O)NCCCN4CCC(C)CC4)n3)c(=O)oc12 | 15.5* | 4.5* | -2.6 | 1.6* | -0.6 | 6.2* | 16.4* | 3.8* | 14.0* | 0.8
CCOC(=O)CSc1nc2ccc(N)cc2s1 | -1.9 | -0.5 | -1.0 | 0.3 | 10.2 | 0.6 | . | . | . | .
O=C(Nc1ccc2ccccc2c1)c1ccccc1Cl | 13.6* | 13.0* | 2.3 | 2.3* | . | 9.3* | 16.9* | 9.2* | 22.1* | 1.1 | LXR ag=1.9;hcDAF12 conf=7.7*
CCOc1ccc(/C(O)=C2/C(=O)C(=O)N(c3ccccn3)C2c2ccc(Cl)cc2)c(C)c1 (configuration not stated) | 6.7 | -0.3 | 2.5 | -0.3 | . | 1.5 | . | . | . | .
O=C(Nc1nc2c(F)cc(F)cc2s1)c1ccco1 | 12.0* | 5.6* | 1.2 | 0.4 | 12.5 | 9.1* | 10.8* | 6.3* | . | . | LXR ag=1.4;hcDAF12 conf=4.9
O=C(NCCSc1ccccn1)c1ccc(Cl)cc1 | 20.9* | 4.5* | 1.2 | 0.4 | 16.0 | 5.2 | 10.2* | 4.8* | 16.3* | 0.8
O=C(NCc1cccs1)c1cc2c(s1)CCCC2 | 9.7 | 0.4 | 0.5 | -0.3 | 11.1 | 1.1 | . | . | . | .
CCOC(=O)c1cc(-c2cccc(O)c2)oc1C | 14.3* | 6.2* | . | 3.3* | . | 9.8* | 3.8* | 3.2* | . | . | LXR ag=1.0;hcDAF12 conf=13.1*
COC(=O)Cn1c2ccccc2c(=O)n1C(C)CBr (configuration not stated) | 4.0 | 1.3 | . | -0.9 | . | 0.6 | . | . | . | .
O=C(NN=C1C2CC3CC(C2)CC1C3)c1cccs1 | 14.5* | 7.4* | 3.0 | 0.1 | 4.4 | 5.0 | 2.5 | 1.4 | 1.4 | 0.0
Cc1ccc(S(=O)(=O)N2CCN(C(=O)c3c(C)nn(-c4ccccc4)c3Cl)CC2)cc1 | 0.2 | 0.0 | 0.5 | -1.3 | -0.5 | -0.1 | . | . | . | .
Cc1cc(C)c2cc(C(=O)N3CCC(Cc4ccccc4)CC3)[nH]c2c1 | -0.9 | 0.2 | 0.3 | -1.5 | 6.0 | -0.8 | . | . | . | .
COc1ccc2nc(C(c3ccc(C)cc3)n3c(-c4ccccc4Br)nc4ccccc43)[nH]c2c1 (configuration not stated) | 14.0* | 5.8* | . | 0.9 | . | 2.6 | 8.5* | 5.5* | 16.5* | 0.8
C(=N\Nc1nc2ccccc2s1)/c1cccs1 | 16.4* | 7.0* | 2.7 | 3.3* | 76.2* | 20.3* | 17.9* | 12.4* | 23.8* | 1.2 | LXR ag=2.0;hcDAF12 conf=17.4*
CCOC(=O)c1c(C)[nH]c(C(=O)OCC(=O)c2ccccc2)c1C | 14.1* | 12.6* | 2.1 | 0.3 | 0.2 | 7.4* | 9.8* | 4.9* | 17.4* | 0.9 | LXR ag=1.1;hcDAF12 conf=5.3
Cc1ccc2nc(-c3ccc(Cl)cc3)c(Cc3ccccc3C(F)(F)F)n2c1 | 11.8* | 7.7* | . | -0.7 | . | 1.9 | 3.7* | 3.7* | . | .
O=C(NC1CCCCCCC1)C1CCCN(S(=O)(=O)c2cnc[nH]2)C1 (configuration not stated) | -0.5 | -0.3 | -0.2 | -1.2 | 0.1 | 0.0 | . | . | . | .
O=C(COC(=O)/C=C/c1cccc(Cl)c1)Nc1ccc(N2CCOCC2)cc1 | 0.1 | -0.8 | 1.0 | -0.9 | -0.8 | -0.3 | . | . | . | .
CCCc1ccc(OCc2ccc(C(=O)N/N=C/c3cccnc3)o2)cc1 | 14.2* | 5.9* | -0.1 | -0.6 | . | 4.1 | 6.9* | 4.3* | 16.6* | 0.8
CN(C)S(=O)(=O)c1cccc(C(=O)N/N=C\c2ccccc2[N+](=O)[O-])c1 | 11.4* | 6.9* | . | 0.6 | . | 3.5 | 11.6* | 9.7* | . | .
Cc1cc(C(=O)CN2C(=O)c3ccccc3C2=O)c(C)n1Cc1cccs1 | 6.3 | 1.2 | -0.1 | -1.2 | -0.3 | 3.2 | . | . | . | .
O=C(c1cc(-c2ccco2)on1)N1CCCc2ccccc21 | 0.3 | 0.5 | 4.1 | -1.0 | 1.4 | 3.2 | . | . | . | .
CCCCN(CC)CCNC(=O)c1cc2c(=O)n(C)c3ccccc3c2n1C | 3.1 | 2.2 | 3.1 | -0.6 | 4.9 | 4.8 | . | . | . | .
COC(=O)c1ccc(-c2nc(-c3cccs3)no2)cc1 | 13.7* | 6.8* | 1.3 | 1.8* | -5.9 | 6.8* | 2.9 | -2.4 | . | . | LXR ag=0.9;hcDAF12 conf=4.1
SMILES | hgDAF12 agonist | DAX1 inh-1 | DAX1 inh-2 | ssDAF12 agonist | AHR act | hcDAF-12 act | DAX1 conf | SF1 AF2mut Luc | hgDAF12 conf | LXR ag 2 | others
CCOC(=O)CS(=O)(=O)c1ccc(O)cc1 | 0.6 | -0.2 | -0.7 | -1.0 | 0.0 | 0.3 | . | . | . | .
Cc1nnc(NC(=O)CSc2nnc(C)n2Cc2ccccc2)s1 | -0.8 | 0.4 | -0.2 | -0.8 | 3.0 | -2.0 | . | . | . | .
O=C1Nc2ccccc2-n2nnnc2C1N1CCN(C(=O)c2ccco2)CC1 (configuration not stated) | 2.0 | -0.4 | . | -0.5 | . | -0.9 | . | . | . | .
Cc1ccc(C(=O)CSc2nc(-c3ccccc3)ccc2C#N)cc1 | -1.4 | -0.3 | -0.2 | -1.3 | 23.4 | -3.2 | . | . | . | .
CC(=NNC(=O)c1cccs1)c1ccc2c(c1)OCCO2 | 16.9* | 7.2* | 3.7 | 0.9 | 1.8 | 5.1 | 7.8* | 2.9* | 12.7* | 0.8
COc1cc(OC)cc(C(=O)NCC(=O)OCc2nc3ccccc3s2)c1 | 13.6* | 4.8* | 6.9* | 1.8* | 21.8 | 11.2* | 12.7* | 7.4* | 13.5* | 0.5 | LXR ag=0.7;hcDAF12 conf=11.5*
O=C(Nc1ccc2c(c1)OCCO2)c1cc2ccccc2o1 | 20.1* | 5.7* | 0.0 | 1.0* | 21.3 | 12.2* | 20.1* | 8.3* | 16.9* | 1.1 | LXR ag=1.8;hcDAF12 conf=8.1*
Cc1ccc(NC(=O)c2ccn(C)n2)c(Br)c1 | 14.8* | 5.9* | -0.1 | 0.5 | 0.2 | 3.1 | 13.1* | 8.8* | 16.5* | 0.9
CCc1nnc(NS(=O)(=O)c2ccc(NC(=O)c3cc(Cl)ccc3[N+](=O)[O-])cc2)s1 | -0.9 | -0.3 | 1.2 | -0.1 | . | -2.2 | . | . | . | .
CC(C(=O)Nc1ccc(F)cc1Cl)N(C)CCOc1ccccc1 (configuration not stated) | -2.2 | -0.6 | -0.2 | -1.5 | -4.8 | -0.3 | . | . | . | .
